Reference: PubChem BioAssay (NCI)
Compounds without any hit were thinned out: in the full panel of roughly 83,000, 20% have a hit.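 Cells were grown in 96-well plates and exposed to the test compound at a single concentration for 48 hours; results are reported as percent growth, with values below 10 considered active.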 The source made the active and inactive calls.

What was measured:
Experiment in all cases: NCI-60 one-dose screen, 48 h (100 = growth as untreated, 0 = no growth, -100 = all killed)
Conditions in all cases: 10 µM
[1] = system: DU-145 prostate
[2] = system: K-562 leukemia
[3] = system: MALME-3M melanoma
[4] = system: MDA-MB-231 breast
[5] = system: RXF 393 renal
[6] = system: SF-268 CNS
[7] = system: SF-295 CNS
[8] = system: SF-539 CNS
[9] = system: UACC-257 melanoma
[10] = system: M14 melanoma

Measured: growth

CCN(CC)CCOC(=O)c1ccc(N=Nc2ccc(O)c(OC)c2)cc1
inactive: [1] 108% | [2] 95.3% | [3] 97% | [4] 110% | [5] 89.4% | [6] 94.7% | [7] 101% | [8] 96.4% | [9] 96.5% | [10] 103%

Cc1[nH]nc2c(=S)[nH]c(=O)[nH]c12
inactive: [1] 106% | [2] 105% | [3] 88.2% | [4] 104% | [5] 107% | [6] 104% | [7] 91% | [8] 101% | [9] 90% | [10] 100%

C#CCNCCN1C(=O)c2ccc3c4c(ccc(c24)C1=O)C(=O)N(CCNCC#C)C3=O
inactive: [1] 54.7% | [2] 25% | [4] 58% | [5] 52.1% | [6] 47.9% | [7] 27% | [8] 47.7% | [9] 14.4% | [10] 32.6%
active: [3] -12.9%

CCOC(=O)Nc1ccc2c(c1)C(=O)N(CCOC)c1ccccc1O2
inactive: [1] 43.8% | [2] 20.3% | [3] 61.2% | [4] 62.3% | [5] 56% | [6] 56.9% | [7] 28.8% | [8] 30.3% | [9] 61.7% | [10] 19.8%

Clc1cc(Cl)c(OCCCCCCN2CCNCC2)c(Cl)c1
active: [2] -43.6% | [4] -8.55% | [7] -37.8% | [9] -1.75% | [10] -43.9%
inactive: [1] 67.1% | [3] 50.1% | [5] 24.1% | [6] 55.3% | [8] 49%

Cc1nc(N)sc1Sc1nc2ccc(Cl)cc2c(=O)n1-c1ccc(Oc2ccccc2)cc1
inactive: [1] 92.5% | [2] 74.4% | [3] 95.1% | [4] 89.3% | [5] 86.4% | [6] 107% | [7] 67.8% | [8] 93.4% | [9] 75.7% | [10] 76.6%

NS(=O)(=O)c1ccc(N2N=C(c3ccc(-c4ccccc4)cc3)CC2c2ccc(Cl)cc2)cc1 (stereo not given)
inactive: [1] 96.6% | [2] 71.2% | [3] 106% | [4] 86.9% | [5] 73.4% | [6] 83.5% | [7] 88.4% | [8] 93.9% | [9] 92.4% | [10] 98.2%

CCN(Cc1ccccc1)C1CCN(Cc2cc(Br)ccc2O)CC1
inactive: [1] 67.4% | [2] 11.6% | [3] 42.7% | [4] 26.3% | [5] 48.7% | [6] 65.9% | [7] 63.8% | [8] 74.8% | [9] 46.1% | [10] 46.6%

COc1ccc(-c2nc(-c3nc4ccc(C)cc4[nH]3)c3ccccn23)cc1
active: [7] 8.6%
inactive: [1] 52.2% | [2] 20.4% | [3] 85.3% | [4] 32.9% | [5] 66.5% | [6] 45% | [8] 82.4% | [9] 57.6% | [10] 46.5%

COc1ccccc1S(=O)(=O)Nc1ccc2c(c1)CN(C)C(=O)N2
inactive: [1] 77.8% | [2] 28.6% | [3] 32.2% | [4] 54.7% | [5] 73.3% | [6] 72.9% | [8] 50.1% | [9] 33.8% | [10] 47.8%
active: [7] 5.34%

O=C(NC1CCN(Cc2ccccc2)CC1)c1cc(-c2ccncc2)nc2ccc(Cl)cc12
active: [9] -1.44%
inactive: [1] 33.2% | [2] 13.4% | [3] 56.9% | [4] 42.3% | [5] 37.8% | [6] 24.4% | [7] 14.6% | [8] 16.4% | [10] 16.1%

CCCCN(CCCC)c1ccc(C(=NC(C)CCCN(CC)CC)c2ccc(N(C)C)cc2)cc1 (stereo not given)
active: [2] -51.3% | [3] -77.9% | [4] -79.4% | [5] -84% | [6] -43.4% | [7] -72% | [8] -73.2% | [9] -70.6% | [10] -83%
inactive: [1] 21.1%

C=CCOc1ccc2c(c1)CC=C1[C@@H]2CC[C@]2(C)C(=O)/C(=N/O)C[C@@H]12
active: [2] 8.09%
inactive: [1] 91.7% | [3] 96.2% | [4] 90.2% | [5] 53.7% | [6] 76.3% | [7] 64.3% | [8] 46.1% | [9] 117% | [10] 79.4%

N=C(N)c1ccc(-c2ccc(-c3ccccc3)s2)cc1F
active: [1] -95.5% | [2] -70.8% | [3] -76.7% | [4] -82.3% | [5] -86.9% | [6] -84.6% | [7] -77.9% | [8] -97.3% | [9] -84.1% | [10] -93.1%

COc1cccc2c1C(=O)c1c(O)c3c(c(O)c1C2=O)C[C@@](O)(C(=O)COC(=O)c1cccnc1)C[C@@H]3OC1CC(N)C(O)C(C)O1 (stereo not given in full)
active: [1] 7.78% | [2] 1.5% | [3] -66.7% | [4] -18.6% | [5] -64.5% | [6] -30% | [7] -56.8% | [8] -36.4% | [9] -54.7% | [10] -43.4%

CCCCCCCOc1cccc(/C=C2/C(=O)N=C3SCCCN32)c1
inactive: [1] 55.7% | [2] 37% | [3] 81.6% | [4] 65.8% | [5] 83.7% | [6] 85% | [7] 75.1% | [8] 92.7% | [9] 68.4% | [10] 71%

CCNC(=S)NN
inactive: [1] 97.9% | [2] 43.9% | [3] 70.4% | [4] 90.5% | [5] 100% | [6] 103% | [7] 89.4% | [8] 100% | [9] 56.8% | [10] 87.2%

O=NN(CCCl)C(=O)NCc1ccc(-c2ccc(CNC(=O)N(CCCl)N=O)cc2)cc1
inactive: [1] 112% | [2] 84.2% | [3] 74.3% | [4] 124% | [5] 108% | [6] 69.7% | [7] 83.2% | [8] 65.7% | [9] 96.6% | [10] 95.4%

FC(F)(F)c1ccc(-c2cnc(Br)nc2NC2CCCCCC2)cc1
inactive: [1] 74.9% | [2] 10.6% | [4] 62.4% | [5] 52.7% | [6] 43.6% | [8] 82.4% | [10] 23.1%
active: [3] -42.4% | [7] -33.2% | [9] -1.23%

CC(C)=C1CCC(C)C/C1=N\N=C(N)N (stereo not given)
inactive: [1] 105% | [2] 97.9% | [3] 100% | [4] 113% | [5] 107% | [6] 99.2% | [7] 98.4% | [8] 104% | [9] 93.5% | [10] 102%

COc1ccc(-c2[nH]ncc2-c2cc(OC)c(OC)c(OC)c2)cc1
active: [1] -23.9% | [2] 6.11% | [4] 4.38% | [5] 0.469% | [7] -1.07% | [8] -28.1% | [10] 4.51%
inactive: [3] 57.2% | [6] 16% | [9] 42.6%

C[C@]12CC[C@H]3[C@@H](CC=C4C[C@@H](O)CC[C@@]43C)[C@@H]1CC[C@@H]2C(=O)C/C=N/O
inactive: [1] 99.5% | [2] 78.1% | [3] 84% | [4] 103% | [5] 96.2% | [6] 92.2% | [7] 97.2% | [8] 91.6% | [9] 99.5% | [10] 95.7%

CCOC(=O)[C@@H](Cc1ccccc1)NC(=O)c1[nH]c2ccc(Cl)cc2c(=O)c1C
inactive: [1] 113% | [2] 86.5% | [3] 107% | [4] 106% | [5] 98.5% | [6] 99.7% | [7] 97.4% | [8] 101% | [9] 81.7% | [10] 97.1%

N#CCC1CCCC1
inactive: [1] 127% | [2] 106% | [3] 114% | [4] 104% | [5] 107% | [6] 114% | [7] 90.6% | [8] 111% | [9] 100% | [10] 105%

CCC(OC(=O)CC(C)C)c1ccccc1 (stereo not given)
inactive: [1] 103% | [2] 99.6% | [3] 110% | [4] 106% | [5] 98.2% | [6] 93.7% | [7] 94.7% | [8] 98.4% | [9] 80.6% | [10] 102%

COc1ccc(-c2nc(-c3ccccc3)c(-c3ccccc3)[nH]2)cc1OC1CCCC1
inactive: [1] 86.4% | [2] 31.6% | [3] 103% | [4] 18.7% | [5] 13.7% | [6] 73.7% | [7] 52.9% | [8] 63.3% | [9] 79.9% | [10] 56.1%

O/N=C1\CCC2CCCCC2C1 (stereo not given)
inactive: [1] 113% | [2] 106% | [3] 98.2% | [4] 114% | [5] 104% | [6] 103% | [7] 93.6% | [8] 88.8% | [9] 107% | [10] 102%

O=C(CSc1nnc(-c2ccc(Cl)cc2)o1)c1ccccc1
inactive: [1] 101% | [2] 102% | [3] 112% | [4] 95.2% | [5] 99.9% | [6] 101% | [7] 100% | [8] 91.4% | [9] 98.9% | [10] 108%
